From PubChem BioAssay AID1159580 (chemical genetic matrix, 2015)
Values joined by “and” are separate entries in the source; they are usually repeats but may differ in a detail not shown here. Equal values may be shown once. About 2,000 (36%) of roughly 5,500 compounds were called active. Roughly 18% stayed inconclusive and do not appear here. Rule as the data show it: active = normalized growth mostly below about 0.91 (no sharp cut-off); inconclusive = no clear call, values can overlap the other calls; inactive = mostly above about 0.92. Some of the results follow.

Assay: chemical genetic growth profiling, strain panel (AID 1159580);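 also: tested at 20 µM; growth read once vehicle control cultures reached saturation at 30 °C; 1 = growth at the plate median or of vehicle wells; lower values mean less growth of the strain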
Details: S. cerevisiae deletion strains, growth OD

Measured: normalized growth

O=c1c(O)c(-c2ccc(O)cc2O)oc2cc(O)cc(O)c12
inactive: locus YKL009W, strain mrt4, hits give low values 1.01 | locus YKL068W, hits give low values 1.01 | locus YKL085W, strain MDH1 (second series), hits give low values 0.999 | locus YKL085W, strain MDH1, hits give low values 0.999 | locus YKL160W, strain elf1, hits give low values 0.989 | locus YKL190W, strain CNB1, hits give low values 1 | locus YKR001C, strain vps1, hits give low values 1.01 | locus YKR026C, strain gcn3, hits give low values 0.975 | locus YKR091W, strain srl3, hits give low values 0.996 | locus YLL001W, strain dnm1, hits give low values 0.983 | locus YLL026W, hits give low values 1 | locus YLL041C, strain sdh2, hits give low values 0.999 | locus YLR027C, strain aat2, hits give low values 1.01 | locus YLR039C, strain RIC1, hits give low values 1.04 | locus YLR058C, strain SHM2, hits give low values 0.984 | locus YLR102C, strain apc9, hits give low values 1.01 | locus YLR113W, strain HOG1, hits give low values 1 | locus YLR221C, strain rsa3, hits give low values 0.963 | locus YLR258W, strain gsy2, hits give low values 0.985 | locus YLR262C, strain YPT6 (second series), hits give low values 0.966 | locus YLR262C, strain YPT6, hits give low values 1.06 | locus YLR268W, strain sec22, hits give low values 1.03 | locus YLR320W, strain mms22, hits give low values 0.959 | locus YLR330W, strain CHS5, hits give low values 1.01 | locus YLR342W, strain FKS1 (second series), hits give low values 0.965 | locus YLR342W, strain FKS1, hits give low values 0.974 | locus YLR357W, strain rsc2, hits give low values 0.924 | locus YLR370C, strain arc18, hits give low values 0.988 | locus YLR371W, strain rom2, hits give low values 0.995 | locus YLR384C, strain iki3, hits give low values 1 | locus YLR418C, strain cdc73, hits give low values 1.05 | locus YML016C, strain PPZ1, hits give low values 0.972 | locus YML032C, strain rad52, hits give low values 1 | locus YML120C, strain ndi1, hits give low values 0.994 | locus YML124C, strain tub3, hits give low values 1.02 | locus YMR058W, strain fet3, hits give low values 0.932 | locus YMR078C, strain ctf18, hits give low values 1.03 | locus YMR125W, strain sto1, hits give low values 1 | locus YMR129W, hits give low values 1.01 | locus YMR205C, strain PFK2, hits give low values 0.98 | locus YMR223W, strain ubp8, hits give low values 0.986 | locus YMR231W, strain pep5, hits give low values 0.991 | locus YMR263W, strain SAP30, hits give low values 0.996 and 1.01 | locus YMR307W, strain GAS1, hits give low values 0.942 | locus YNL067W, strain RPL9B, hits give low values 1 | locus YNL071W, strain lat1, hits give low values 1 | locus YNL128W, strain TEP1, hits give low values 1 | locus YNL175C, strain NOP13, hits give low values 1.01 | locus YNL183C, strain NPR1, hits give low values 0.961 | locus YNL197C, strain WHI3, hits give low values 1.01 | locus YNL209W, strain ssb2, hits give low values 0.991 | locus YNL224C, strain SQS1, hits give low values 1.03 | locus YNL233W, strain BNI4, hits give low values 0.988 | locus YNL248C, strain rpa49, hits give low values 0.976 | locus YNL250W, strain rad50, hits give low values 1.01 | locus YNL271C, strain bni1, hits give low values 0.993 | locus YNL298W, strain CLA4, hits give low values 1 | locus YNL307C, strain MCK1, hits give low values 1.02 | locus YNL322C, strain KRE1 (second series), hits give low values 0.987 | locus YNL322C, strain KRE1, hits give low values 1 | locus YNR049C, strain mso1, hits give low values 1 | locus YNR052C, strain pop2, hits give low values 0.992 | locus YOL006C, strain TOP1, hits give low values 1.01 | locus YOL012C, strain htz1 0.825 | locus YOL147C, strain pex11, hits give low values 1.02 | locus YOR001W, strain rrp6, hits give low values 0.996 | locus YOR061W, strain CKA2, hits give low values 0.97 | locus YOR069W, strain VPS5, hits give low values 0.992 | locus YOR070C, strain gyp1, hits give low values 0.989 | locus YOR080W, strain dia2, hits give low values 0.994 | locus YOR083W, strain WHI5 (second series), hits give low values 1.01 | locus YOR083W, strain WHI5, hits give low values 0.974 | locus YOR106W, strain vam3, hits give low values 0.931 | locus YOR136W, strain idh2, hits give low values 1.02 | locus YOR144C, strain elg1, hits give low values 1.02 | locus YOR184W, strain ser1, hits give low values 1.01 | locus YOR231W, strain MKK1, hits give low values 0.988 | locus YOR265W, strain rbl2, hits give low values 0.991 | locus YOR270C, strain vph1, hits give low values 0.872 | locus YOR290C, strain snf2, hits give low values 0.976 | locus YOR316C, strain cot1, hits give low values 1.01 | locus YPL051W, strain arl3, hits give low values 0.952 | locus YPL055C, strain LGE1, hits give low values 1 | locus YPL078C, strain atp4, hits give low values 0.994 | locus YPL106C, strain sse1, hits give low values 0.916 | locus YPL240C, strain hsp82, hits give low values 0.997 | locus YPL241C, strain CIN2, hits give low values 1 | locus YPL256C, strain CLN2, hits give low values 0.974 | locus YPR119W, strain clb2, hits give low values 1.02 | locus YPR141C, strain kar3, hits give low values 1.01 | locus YPR163C, strain tif3, hits give low values 1.02 | locus YPR167C, strain met16, hits give low values 0.995 | strain wtn01, hits give low values 1.02
